In one assay the test system is CRL-7250. Kind of assay: Cytotoxic Profiling of Annotated Libraries Using Quantitative High-Throughput Screening (AID 1296008). As to max response: % is scaled to controls: 0 for no effect and ±100 for the full control effect. Conditions: Five cell lines viability, CellTiter-Glo ATP luminescence, 48-72 h; max response: active compounds read low. A digest of the protocol:
(§1)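 Cytotoxicity was measured as CellTiter-Glo ATP luminescence, read after 10 min at room temperature. Compound treatment of the cells lasted 48 or 72 hr at 37 degrees Celsius in a qHTS format.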
(In ATP-based viability assays light output follows the ATP content of the culture.)

For the next assay, the system named is HEK293. The assay is described as above. Conditions: Five cell lines viability, CellTiter-Glo ATP luminescence, 48-72 h; max response: active compounds read low. A digest of the protocol: as §1
Assay [1] relates to HaCat. Described as above. Conditions: Five cell lines viability, CellTiter-Glo ATP luminescence, 48-72 h; max response: active compounds read low. A digest of the protocol: as §1
For a further assay, the system named is KB-3-1. Described as above. The note with it: Five cell lines viability, CellTiter-Glo ATP luminescence, 48-72 h; max response: active compounds read low. A digest of the protocol: as §1
In assay [2] the test system is NIH3T3. The assay is described as above. Conditions: Five cell lines viability, CellTiter-Glo ATP luminescence, 48-72 h; max response: active compounds read low. A digest of the protocol:
as §1

The test system of assay [3] is HACAT. In words: qHTS assay to identify novel small-molecules to repurpose for Merkel cell carcinoma treatment (AID 1296009). Conditions: MCC and control cell lines, CellTiter-Glo viability, 72 h; at 44.8 µM (top of the series) unless noted. A digest of the protocol: (§2)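 Cell viability, measured as CellTiter-Glo luminescence, was normalized between DMSO and no-cell wells. The cells had been exposed to 8- or 11-point compound dilutions for 72 hr at 37 degree celsius.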
On the technique in general: qHTS replaces the single test concentration by a dilution series.

The test system of another assay is HEK293T. The assay is described as above. The note with it: MCC and control cell lines, CellTiter-Glo viability, 72 h; at 44.8 µM (top of the series) unless noted. A digest of the protocol: as §2
The next assay has as its system MCC-13. The description is as above. The note with it: MCC and control cell lines, CellTiter-Glo viability, 72 h; series mostly up to 46 µM. Summed up:
as §2

The subject of another assay is MCC-26. The description is as above. The note with it: MCC and control cell lines, CellTiter-Glo viability, 72 h; series mostly up to 46 µM. Summed up:
as §2

Another assay relates to MKL-1. Described as above. The note with it: MCC and control cell lines, CellTiter-Glo viability, 72 h; series mostly up to 46 µM. A digest of the protocol: as §2
The subject of a further assay is MKL-2. The description is as above. Conditions: MCC and control cell lines, CellTiter-Glo viability, 72 h; series mostly up to 46 µM. A digest of the protocol:
as §2

In assay [4] the test system is NIH3T3. The assay is described as above. The note with it: MCC and control cell lines, CellTiter-Glo viability, 72 h; at 44.8 µM (top of the series) unless noted. Summed up:
as §2

A further assay deals with UISO. Described as above. The note with it: MCC and control cell lines, CellTiter-Glo viability, 72 h; series mostly up to 46 µM. A digest of the protocol: as §2
For another assay, the system named is WaGa. Described as above. Conditions: MCC and control cell lines, CellTiter-Glo viability, 72 h; series mostly up to 46 µM. Summed up: as §2
The next assay relates to PC49. In words: qHTS profiling for inhibitors of Plasmodium falciparum proliferation (AID 504749). Also: potency is read from the fitted curve at half-maximal effect. Conditions: P. falciparum in erythrocytes, SYBR Green DNA, 72 h; series mostly up to 28.7 µM. Summed up:
(§3)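 SYBR Green fluorescence of parasite DNA, read after lysis and overnight dark incubation, measured growth over 72 h in erythrocyte culture at 0.3% parasitemia and 2.5% hematocrit. Data normalised to DMSO and 0.29 uM artemisinin, with plate-drift correction.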

In the next assay the test system is SC27B. The assay is described as above. Conditions: P. falciparum in erythrocytes, SYBR Green DNA, 72 h; series mostly up to 28.7 µM. A digest of the protocol: as §3
For the next assay, the system named is TAB109. Described as above. The note with it: P. falciparum in erythrocytes, SYBR Green DNA, 72 h; series mostly up to 28.7 µM. Summed up: as §3
For the next assay, the system named is TAB113. The description is as above. Conditions: P. falciparum in erythrocytes, SYBR Green DNA, 72 h; series mostly up to 28.7 µM. Summed up:
as §3

In another assay the test system is TAB165. Described as above. Conditions: P. falciparum in erythrocytes, SYBR Green DNA, 72 h; series mostly up to 28.7 µM. A digest of the protocol: as §3
A further assay relates to W2. The description is as above. The note with it: P. falciparum in erythrocytes, SYBR Green DNA, 72 h; series mostly up to 28.7 µM. A digest of the protocol: as §3

Structures are written as SMILES. Where “and” joins values, the source holds several entries; their conditions need not be identical. Equal values may be shown once. Inconclusive results are not listed. A number with no mark means an inactive call. Calls of active or inactive are those of the source. Calls follow the shape of the dose curve; as a rule, active = well fitted inhibition curve with a large enough effect; inconclusive = small, poorly fitted or top-dose-only effect; inactive = flat fitted curve, though single readings scatter.

Data on nine molecules can be found in PubChem BioAssay (NCATS).
Also: nearly all actives have a fitted effect of over 60% in size.

For the molecule `O=C(O)CSCC(=O)NC1CCSC1=O` (stereo not drawn), the max response was -2.44% with CRL-7250, -6.58% in the assay on HEK293 and 2.01% in the assay with NIH3T3 [2]. For the same molecule, the call in the assay with CRL-7250, in the assay with HEK293, in the assay on HaCat [1], in the assay with KB-3-1, with NIH3T3 [2] and with HACAT [3] was inactive. Besides, the molecule was classed as inactive in the assay on HEK293T and with NIH3T3 [4]. Besides, the Potency entry in the assay with MCC-13, with MCC-26, in the assay on MKL-1, with MKL-2, in the assay on UISO and in the assay with WaGa was “inactive” each time.
On to `CCOC(=O)c1ccc(OC(=O)CCCCCN=C(N)N)cc1`, for which the Potency entry in the assay with PC49, with SC27B, with MCC-13, in the assay on MCC-26, in the assay on MKL-1 and in the assay on MKL-2 was “inactive” throughout. Also, the Potency result in the assay with UISO and in the assay with WaGa was “inactive” in each case. Further, the max response in the assay on CRL-7250 is 1.52%; with HEK293, -2.03%; in the assay on HaCat [1] it was 4.21%; in the assay with KB-3-1, 1.69% and -0.41%. In addition, the result in the assay on CRL-7250, with HEK293, in the assay with HaCat [1], in the assay on NIH3T3 [2], in the assay with HACAT [3] and in the assay on HEK293T was inactive. The result with NIH3T3 [4] was inactive.
For the molecule `Cc1cc(NS(=O)(=O)c2ccc(N)cc2)no1`, the max response with CRL-7250 is -8.57%; in the assay on HEK293 it was 1.33% and -5.68%; in the assay with KB-3-1 it was -10.1%; in the assay on NIH3T3 [2] it was -3.95%. The result in the assay with CRL-7250, with HaCat [1], in the assay on KB-3-1, in the assay on NIH3T3 [2], in the assay with HACAT [3] and in the assay on NIH3T3 [4] was inactive. Also, the Potency entry with MCC-13, in the assay on MCC-26, in the assay on MKL-1, with MKL-2, in the assay with UISO and in the assay with WaGa was “inactive” each time.
Consider `CC(C)(Sc1cc(C(C)(C)C)c(O)c(C(C)(C)C)c1)Sc1cc(C(C)(C)C)c(O)c(C(C)(C)C)c1`, for which the Potency entry in the assay on PC49, with SC27B, with TAB109, with TAB113, in the assay on TAB165 and with MCC-13 was “inactive” throughout. The Potency result with MCC-26, with MKL-1, in the assay with MKL-2, in the assay on UISO and with WaGa was “inactive” each time. Further, the Potency in the assay on W2 is 4.05 µM (active). Further, the max response in the assay on CRL-7250 is -4.36%; in the assay with HEK293, 2.23%; in the assay with HaCat [1], 0.994%; in the assay on KB-3-1 it was -10.8% and 4.75%; in the assay on NIH3T3 [2] it was 1.18%. Further, the molecule was called inactive in the assay on CRL-7250, in the assay on HEK293, in the assay on HaCat [1], with NIH3T3 [2], with HACAT [3] and in the assay with HEK293T. In addition, the molecule was called inactive in the assay on NIH3T3 [4].
As to `NNC(=O)c1ccncc1`, the max response in the assay with CRL-7250 is 4.6%; with HEK293, 3.4% and -0.464%; in the assay with KB-3-1, -14.7% and 6.97%; in the assay on NIH3T3 [2], 1.44%. In addition, the outcome with CRL-7250, with HaCat [1] and in the assay on HACAT [3] was inactive. Further, the Potency result in the assay with MCC-13, in the assay with MCC-26, with MKL-1, with UISO and in the assay with WaGa was “inactive” in each case.
Consider `O=C(O)c1cc(=O)[nH]c(=O)[nH]1`, for which the Potency entry in the assay on PC49, in the assay on SC27B, in the assay with TAB109, in the assay on TAB113, in the assay on TAB165 and in the assay with W2 was “inactive” each time. Moreover, the Potency entry in the assay on MCC-13, with MCC-26, in the assay on MKL-1, with MKL-2, in the assay on UISO and in the assay with WaGa was “inactive” throughout. Moreover, the max response in the assay on CRL-7250 is 0.562%; in the assay with HEK293, -5.89% and -6.58%; in the assay with HaCat [1], -18%; in the assay on KB-3-1, -14.3% and 1.15%; in the assay with NIH3T3 [2] it was 3.37%. The molecule was called inactive in the assay on CRL-7250, in the assay with HaCat [1] and with HACAT [3].
With `O=NN(CCCl)C(=O)NC1CCCCC1`, the Potency entry in the assay on PC49, with SC27B, in the assay on TAB109, in the assay on TAB113, in the assay with TAB165 and in the assay on W2 was “inactive” in each case. Also, the Potency entry in the assay with MCC-13, with MKL-1, with MKL-2, in the assay on UISO and in the assay with WaGa was “inactive” in each case. The max response was 4.87% with CRL-7250; 3.97% in the assay on HEK293; 4.22% in the assay with HaCat [1]; 2.75% in the assay with KB-3-1; -1.41% in the assay on NIH3T3 [2]. Further, the call in the assay on CRL-7250, with HEK293, in the assay on HaCat [1], in the assay on KB-3-1, with NIH3T3 [2] and with HACAT [3] was inactive. The outcome with HEK293T and in the assay with NIH3T3 [4] was inactive.
With `CCCN[C@H]1CCc2nc(N)sc2C1`, the Potency entry with PC49, in the assay with SC27B, in the assay with TAB109, in the assay on TAB113, in the assay on TAB165 and in the assay on W2 was “inactive” throughout. Further, the Potency result in the assay on MCC-13, in the assay with MCC-26, in the assay on MKL-1, in the assay on MKL-2, in the assay with UISO and with WaGa was “inactive” in each case. Also, the max response in the assay with CRL-7250 is 0.673%; in the assay on HaCat [1] it was 3.55%; in the assay with KB-3-1 it was 5.22% and 4.84%; in the assay on NIH3T3 [2] it was 4.11% and -1.47%. Further, the molecule was classed as inactive in the assay with CRL-7250, in the assay on HEK293, in the assay on HaCat [1], with HACAT [3] and in the assay with HEK293T.
With `Cc1cccc(Nc2ccncc2S(=O)(=O)NC(=O)NC(C)C)c1`, the Potency result with PC49, in the assay with SC27B, in the assay on TAB109, with TAB113, in the assay with TAB165 and in the assay on W2 was “inactive” in each case. For the same molecule, the Potency result in the assay on MCC-13, with MCC-26, in the assay on MKL-1, in the assay with MKL-2, in the assay on UISO and in the assay with WaGa was “inactive” throughout. Besides, the max response is -14.3% in the assay on CRL-7250; 1.87% and -6.16% with HEK293; -0.391% in the assay with HaCat [1]; -4.26% and -4.09% with KB-3-1; 4.21% and -1.03% in the assay on NIH3T3 [2]. Besides, the outcome in the assay on CRL-7250, in the assay on HaCat [1] and in the assay on HACAT [3] was inactive.
